Laboratory results reported in PubChem BioAssay (EPA / NIEHS).
Values joined by “and” are separate entries in the source; they are usually repeats but may differ in a detail not shown here. Identical values can stand only once. Inconclusive results are not listed. Active and inactive are the calls of the source. How the source made its calls: active means hit-call score of the fitted dose curve at least 0.9, where 1 is the maximum; inconclusive means response in the unintended direction; inactive means score below 0.9.

test: ACEA_AR_agonist_AUC_viability: ACEA Biosciences xCELLigence Real-Time Cell Analysis on Androgen Receptor Agonism for Viability (AID 2283775);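 on AC50: viability read 80 hours after compound addition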
How it was run: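 22Rv1 cells; impedance growth kinetics; 8-pt 1:4 dilutions from 100 uM top final, ≤0.5% DMSO; n = 2; 80 h read; AUC viability, loss-of-signal vs DMSO.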

| Compound | AC50 | outcome |
| --- | --- | --- |
| O=C(O)C(F)(F)C(F)(F)C(F)(F)C(F)(F)C(F)(F)C(F)(F)C(F)(F)C(F)(F)C(F)(F)C(F)(F)F | 36 µM (active) | – |
| CC(C)OC(=O)Nc1ccccc1 | – | inactive |
| COc1ccc(C=O)cc1 | – | inactive |
| C=C(C)C(=O)[O][Sn]([CH2]CCC)([CH2]CCC)[CH2]CCC | 1.43 µM (active) | – |

test: ACEA_AR_antagonist_AUC_viability: ACEA Biosciences xCELLigence Real-Time Cell Analysis on Androgen Receptor Antagonism for Viability (AID 2283776);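 further: area under impedance growth curve at 80 h after dosing as viability; hits lower the growth signal relative to DMSO meaning cytotoxicity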
How it was run: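 22Rv1 human prostate cancer cells were seeded on electrode plates, monitored overnight, then exposed to eight 1:4 dilutions from 100 uM final. Impedance-based growth kinetics at 80 h gave an AUC viability endpoint normalized to DMSO.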

| Compound | outcome | AC50 |
| --- | --- | --- |
| Clc1nc(Cl)nc(Cl)n1 | inactive | – |
| CN(C)N=O | inactive | – |
| COC(=O)c1sccc1S(=O)(=O)NC(=O)Nc1nc(C)nc(OC)n1 | inactive | – |
| CC(=O)C=C(C)C | inactive | – |
| O=C(O)C(F)(F)C(F)(F)C(F)(F)C(F)(F)C(F)(F)C(F)(F)C(F)(F)C(F)(F)C(F)(F)C(F)(F)F | inactive | – |
| Cl/C=C\C[N+]12CN3CN(CN(C3)C1)C2 | inactive | – |
| N#CN=C(N)N | inactive | – |
| CCC[CH2][Sn]([CH2]CCC)([CH2]CCC)[O]C(=O)c1ccccc1 | – | 1.06 µM (active) |
| CC(C)(OO)c1ccccc1 | inactive | – |
| C[C@H]1CCCC(=O)CCC/C=C/c2cc(O)cc(O)c2C(=O)O1 | – | 31.3 µM (active) and 9.08 µM (active) |
| Clc1ccc(C2(Cn3cncn3)CC(Br)CO2)c(Cl)c1 (stereo unspecified) | inactive | – |
| CCCCCCCCSC(=O)Oc1cc(Cl)nnc1-c1ccccc1 | inactive | – |
| C=C(C)C#N | inactive | – |
| COP(=S)(OC)Oc1ccc(Sc2ccc(OP(=S)(OC)OC)cc2)cc1 | inactive | – |
| C1CCC(NC2CCCCC2)CC1 | inactive | – |
| CC(C)(c1ccccc1)c1ccc(O)c(C(C)(C)c2ccccc2)c1 | – | 12.8 µM (active) |
| CCOP(=S)(OCC)SCSP(=S)(OCC)OCC | – | 67 µM (active) |
| C=CC#N | inactive | – |
| COc1cc(-c2ccc(N)c(OC)c2)ccc1N | – | 18.4 µM (active) and 22.3 µM (active) |
| COc1ccc(C=O)cc1 | inactive | – |
| CC1(C)Cc2cccc(O)c2O1 | inactive | – |
| ClC(Cl)=C(Cl)C(Cl)=C(Cl)Cl | inactive | – |
| CCC(C)(C)c1ccc(O)c(C(C)(C)CC)c1 | – | 47.9 µM (active) |
| O=C(Cc1ccccc1)c1ccccc1 | inactive | – |
| Clc1ccc(COC(Cn2ccnc2)c2ccc(Cl)cc2Cl)cc1 (stereo unspecified) | – | 7.1 µM (active) |
| O=C(Nc1ccc2[nH]ccc2c1)c1cc2cc(F)ccc2n1Cc1cccc(F)c1 | – | 10 µM (active) |
| C=C(C)C(=O)[O][Sn]([CH2]CCC)([CH2]CCC)[CH2]CCC | – | 1.35 µM (active) |
| CNC | inactive | – |
| Cl/C=C/Cl | inactive | – |
| O=c1[nH]c(=O)[nH]c(=O)[nH]1 | inactive | – |

test: ACEA_ER_AUC_viability: ACEA Biosciences xCELLigence Real-Time Cell Analysis on Estrogen Receptor Agonism for Viability (AID 2283782);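 further: hit means loss of impedance signal meaning reduced cell growth or viability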
How it was run: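 Viability endpoint: reduced impedance area under the curve relative to DMSO, recorded by real-time electrode sensing over ~80 h of continuous exposure. Duplicate plates of T47D in hormone-depleted medium; eight concentrations, 1:4 dilutions, 100 uM maximum.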

| Compound | outcome | AC50 |
| --- | --- | --- |
| O=C(O)C(F)(F)C(F)(F)C(F)(F)C(F)(F)C(F)(F)C(F)(F)C(F)(F)C(F)(F)C(F)(F)C(F)(F)F | inactive | – |
| CC(C)OC(=O)Nc1ccccc1 | inactive | – |
| Cl/C=C\C[N+]12CN3CN(CN(C3)C1)C2 | – | 50 µM (active) |
| CCC[CH2][Sn]([CH2]CCC)([CH2]CCC)[O]C(=O)c1ccccc1 | – | 1.28 µM (active) |
| COP(=S)(OC)Oc1ccc(Sc2ccc(OP(=S)(OC)OC)cc2)cc1 | – | 85.5 µM (active) |
| C=CC#N | inactive | – |
| COc1ccc(C=O)cc1 | inactive | – |
| CCC(C)(C)c1ccc(O)c(C(C)(C)CC)c1 | – | 14.9 µM (active) |
| Clc1ccc(COC(Cn2ccnc2)c2ccc(Cl)cc2Cl)cc1 (stereo unspecified) | – | 21.5 µM (active) |
| O=C(Nc1ccc2[nH]ccc2c1)c1cc2cc(F)ccc2n1Cc1cccc(F)c1 | – | 12.4 µM (active) |
| C=C(C)C(=O)[O][Sn]([CH2]CCC)([CH2]CCC)[CH2]CCC | – | 1.43 µM (active) |
| O=c1[nH]c(=O)[nH]c(=O)[nH]1 | inactive | – |
